# Results as given in PubChem BioAssay (NCATS).
# Inconclusive results are not listed. Entries that show only a call come without a potency. Unmarked numbers belong to inactive results. Activity calls are given as the source filed them. Calls follow the shape of the dose curve; as a rule, active = well fitted inhibition curve with a large enough effect; inconclusive = small, poorly fitted or top-dose-only effect; inactive = flat fitted curve, though single readings scatter. *1 amine or outer side, *2 acyl side, *3 side chain or, on linkers, in order; H or OH if unused. Where a SMILES comes first, the peptide text is derived from it. Bridges are numbered along the chain shown (N, C = ends). [ ]: non-standard residue; d: D form. ξ: configuration not given here. ξPhe(βξ-Me) = CC(c1ccccc1)C(N)C(=O)O; X6 = O=C(CCC[*:2])[*:1]; 2Abz = Nc1ccccc1C(=O)O; GABA = NCCCC(=O)O
# Target: Calcium and integrin-binding protein 1 (Homo sapiens) (UniProt Q99828)
# Sequence (Q99828 whole entry, looked up): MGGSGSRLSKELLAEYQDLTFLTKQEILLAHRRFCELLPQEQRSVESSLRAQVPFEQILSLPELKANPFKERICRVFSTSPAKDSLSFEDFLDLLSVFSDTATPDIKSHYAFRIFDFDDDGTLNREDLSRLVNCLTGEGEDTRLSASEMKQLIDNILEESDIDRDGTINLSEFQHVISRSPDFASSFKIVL
# Test: Primary qHTS for Identification of Calcium Integrin Binding Protein 1 (CIB1) Competitor (AID 1508620);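 as to activity change, negative = inhibition: GST tagged CIB1 binding a fluorescein labelled alphaIIb integrin peptide tracer; top concentration of the series differs between compounds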
# Settings: CIB1-GST / FITC-alphaIIb peptide fluorescence polarization; series mostly up to 57.7 µM
# How it was run: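 Fluorescence polarization competition: CIB1-GST (1 uM final) preincubated with compound 15 min at room temperature, then FITC-labeled alphaIIb peptide (100 nM final) added for another 15 min. Polarization read at Ex 480/Em 540.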
# Potency is read from the fitted curve at half-maximal effect.
SMILES,Potency,"activity change, negative = inhibition"
C=C1C[C@]23C[C@H]1CC[C@H]2[C@@]12C=C[C@H](O)[C@@](C)(C(=O)O1)[C@H]2[C@@H]3C(=O)O,inactive,
CCOc1nc2cccc(C(=O)OCc3oc(=O)oc3C)c2n1Cc1ccc(-c2ccccc2-c2noc(O)n2)cc1,inactive,
C=C1C(O[C@@H]2O[C@H](CO)[C@@H](O)[C@H](O)[C@@H]2O)CC2C(C)(C)C(O)CCC2(C)C1CC/C(C)=C\CO (stereo not given in full),inactive,
C=C1CC[C@@H]2[C@](C)(CC[C@H](O)[C@@]2(C)CCC=C(C)C)[C@@H]1Cc1c[nH]c2ccccc12,inactive,
CO[C@@H]1CC[C@H](OC[C@]2(COC(=O)c3ccc(C)[nH]3)[C@H](OC(C)=O)CC[C@@]3(C)[C@@H]4CC=C(C)[C@@H](C5=C(O)C(=O)OC5O)[C@]4(C)CC[C@@H]32)O[C@H]1C (stereo not given in full),inactive,
CO/N=C(/C(=O)N[C@@H]1C(=O)N2C(C(=O)O)=C(CSC(=O)c3ccco3)CS[C@H]12)c1csc(N)n1,inactive,
CC1CCC2C(C(=O)O)=CC3CC(C)(C)CC132 (stereo not given),inactive,
C=C(C(=O)O)[C@@H]1CC=C2CCC[C@H](C)[C@@]2(C)C1,inactive,
Cc1nc2c(-c3cnc(N)nc3)nc(N3CCOCC3)nc2n1C(C)C,inactive,
CC(C)C(C#N)O[C@@H]1O[C@H](CO[C@@H]2OC[C@](O)(CO)[C@H]2O)[C@@H](O)[C@H](O)[C@H]1O (stereo not given in full),inactive,
CC(C)=CCC/C(C)=C/CC/C(C)=C/CC[C@]1(C)CCc2cc(O)cc(C)c2O1,inactive,
C[C@@H]1O[C@@H](O[C@@H]2[C@@H](O)[C@H](O[C@@H]3[C@@H](O)[C@@H](O)[C@H](O[C@H]4[C@H](OC(=O)[C@]56CCC(C)(C)C[C@H]5C5=CCC7[C@@]8(C)C[C@H](O)[C@H](O[C@@H]9O[C@H](C(=O)O)[C@@H](O)[C@H](O)[C@H]9O)[C@@](C)(CO)C8[C@H](O)C[C@@]7(C)[C@]5(C)CC6)OC[C@H](O)[C@@H]4O)O[C@H]3C)OC[C@H]2O)[C@H](O)[C@H](O)[C@H]1O (stereo not given in full),,3.71% [at 12.4 µM]
C[C@@H](OC(=O)/C=C/c1ccc(O)cc1)C1=C[C@]2(C=C[C@@H]3C(C(=O)O)=CO[C@@H](O[C@@H]4O[C@H](CO[C@@H]5O[C@H](CO)[C@@H](O)[C@H](O)[C@H]5O)[C@@H](O)[C@H](O)[C@H]4O)[C@@H]32)OC1=O,inactive,
COc1cc(/C=C/C(=O)OC2CC3CCC2(C)C3(C)C)ccc1O (stereo not given),inactive,
C=C1CCC2(OC1)OC1CC3C4CC=C5CC(O)CC(O[C@@H]6OC[C@@H](O)[C@H](O)[C@H]6O)C5(C)C4CCC3(C)C1(O)C2C (stereo not given in full),inactive,
O=C(C1CC1)N1CC[C@@H](Cc2n[nH]c(=O)n2-c2ccc(-c3ccc4occc4c3)cc2)C1,inactive,
CC(NC(=O)CC(=O)O)c1nc2ccccc2c(=O)[nH]1 (stereo not given),28.2 µM (active),
COc1cc(/C=C/CO)ccc1O[C@@H]1O[C@H](CO)[C@@H](O)[C@H](O)[C@H]1O,inactive,
C=CC(C)(C)C12CC3C(=O)NC(Cc4cnc[nH]4)C(=O)N3C1Nc1ccccc12 (stereo not given),inactive,
O=c1c2cccnc2n(-c2cccc([N+](=O)[O-])c2)c(=O)n1Cc1ccncc1,inactive,

SMILES,Potency,"activity change, negative = inhibition"
Cc1coc2c1CC1OC1(C)CCC1OC1(C)C2 (stereo not given),inactive,
CC[C@H](C)[C@@H]1NC(=O)[C@H](Cc2ccc(OC)cc2)NC(=O)CCCSC[C@@H](C(=O)N2CCC[C@H]2C(=O)N[C@@H](CC(C)C)C(=O)NCC(N)=O)NC(=O)[C@H](CC(N)=O)NC(=O)[C@H](CCC(N)=O)NC1=O (Y(Me)IQNCPLG-NH2; linker N-5 via X6),inactive,
C[C@@H]1O[C@@H](OC[C@H]2O[C@@H](OCCc3ccccc3)[C@H](O)[C@@H](O)[C@@H]2O)[C@H](O)[C@H](O)[C@H]1O,inactive,
C/C(=C\CCC(C(=O)O)C1CCC2(C)C3=C(CCC12C)C1(C)CCC(=O)C(C)(C)C1CC3)C(=O)O (stereo not given),inactive,
NC(=O)c1cccc(-c2cc(O)cc(OC(=O)NC3CCCCC3)c2)c1,inactive,
CC1=CC(=O)CC(C)(CO[C@@H]2O[C@H](CO)[C@@H](O)[C@H](O)[C@H]2O)C1(O)/C=C/C(C)=C/C(=O)O (stereo not given in full),inactive,
CC(=O)O[C@H]1[C@H](Oc2ccccc2COC(=O)C2(O)C=CCCC2=O)O[C@H](CO)[C@@H](O)[C@@H]1O (stereo not given in full),inactive,
CC(=O)N[C@H]1[C@H](O[C@H]2CC[C@@]3(C)C(CC[C@]4(C)C3CC=C3C5CC(C)(C)CC[C@]5(C(=O)O)[C@H](O[C@@H]5O[C@H](CO)[C@@H](O)[C@H](O)[C@H]5O)C[C@]34C)C2(C)C)O[C@H](CO[C@@H]2OC[C@H](O)[C@H](O)[C@H]2O[C@@H]2OC[C@@H](O)[C@H](O)[C@H]2O)[C@@H](O)[C@@H]1O (stereo not given in full),inactive,
CC(=O)OC[C@]1(O)[C@H]2[C@H](OC(=O)CC(C)C)OC=C(CO[C@@H]3O[C@H](CO)[C@@H](O)[C@H](O)[C@H]3O)[C@H]2C[C@@H]1O,inactive,
COc1cc(O[C@@H]2O[C@H](CO)[C@@H](O)[C@H](O)[C@H]2O)c(CCC(=O)OC[C@H]2O[C@@H](Oc3cc(OC)c(C4OC(=O)C(C)(O)C4O)cc3CCC(=O)O)[C@H](O)[C@@H](O)[C@@H]2O)cc1C1OC(=O)C(C)(O)C1O (stereo not given in full),inactive,
CC(C)(O)C1=CCC23COC(C2)C(O)(C(=O)O)CCC13 (stereo not given),inactive,
NS(=O)(=O)OC[C@@H]1C[C@@H](n2ccc3c(N[C@H]4CCc5ccccc54)ncnc32)C[C@@H]1O,inactive,
COC1=Cc2c(nc3n(c2=O)C(C)C(=O)NC3(O)C(C)C)OC=C1 (stereo not given),inactive,
C/C=C1\[C@H](O[C@@H]2O[C@H](CO)[C@@H](O)[C@H](O)[C@H]2O)OC=C(C(=O)OC)[C@H]1CC(=O)OC,inactive,
COC(=O)C[C@@H]1C(C(=O)O)=CO[C@@H](O[C@@H]2O[C@H](CO)[C@@H](O)[C@H](O)[C@H]2O)/C1=C\COC(=O)/C=C\c1ccccc1,inactive,
COc1ccc(C(=O)O[C@H]2CC(C)=CC[C@@]3(C)[C@@H](OC(C)=O)C[C@@](O)(C(C)C)[C@H]23)cc1,inactive,
CC(C)CC1NC(=O)C(C(C)c2ccccc2)NC(=O)C(C(C)C)NC(=O)C(C)NC(=O)CCCNC(=O)C(Cc2c[nH]c3ccccc23)NC(=O)C(C)NC1=O (stereo not drawn) (cyclo([GABA]AV[ξPhe(βξ-Me)]LAW); configuration not given here),inactive,
CCC(C)C1NC(=O)C2CCCN2C(=O)C(C(C)C)NC(=O)c2ccccc2NC(=O)C(Cc2ccc(O)cc2)NC(=O)C(C)NC(=O)C(C(C)O)NC1=O (stereo not given) (cyclo([2Abz]VPITAY); configuration not given here),inactive,
C=C1CCC[C@]2(C)C[C@]3(O)OC(=O)C(C)=C3C[C@@H]12,inactive,
CC(C)c1ccc(CC(=O)N2CCC[C@@H](c3cccc(OC(C)(C)C(=O)O)c3)C2)cc1,inactive,
